Experimental data published in PubChem BioAssay AID1645856 (Buhrlage Lab, Dana-Farber Cancer Institute and Novartis …, 2021).
In all, about 47,000 compounds went through this assay and about 510 (1.1%) were called active. This is one part of a sample in which actives are shown more often than they occur. Values without a mark were called inactive. Rule as the data show it: active = inhibition above about 30%; inactive = the rest.

Biological target: Ubiquitin carboxyl-terminal hydrolase 10 (Homo sapiens) (UniProt Q14694)
Assay: inhibitors of human USP10 deubiquitinase (AID 1645856)
Conditions: purified USP10, Ub-rhodamine fluorescence, 60 min; at 20 µM; active compounds read high

Sequence of Ubiquitin carboxyl-terminal hydrolase 10 (Homo sapiens) (Q14694 whole entry, looked up): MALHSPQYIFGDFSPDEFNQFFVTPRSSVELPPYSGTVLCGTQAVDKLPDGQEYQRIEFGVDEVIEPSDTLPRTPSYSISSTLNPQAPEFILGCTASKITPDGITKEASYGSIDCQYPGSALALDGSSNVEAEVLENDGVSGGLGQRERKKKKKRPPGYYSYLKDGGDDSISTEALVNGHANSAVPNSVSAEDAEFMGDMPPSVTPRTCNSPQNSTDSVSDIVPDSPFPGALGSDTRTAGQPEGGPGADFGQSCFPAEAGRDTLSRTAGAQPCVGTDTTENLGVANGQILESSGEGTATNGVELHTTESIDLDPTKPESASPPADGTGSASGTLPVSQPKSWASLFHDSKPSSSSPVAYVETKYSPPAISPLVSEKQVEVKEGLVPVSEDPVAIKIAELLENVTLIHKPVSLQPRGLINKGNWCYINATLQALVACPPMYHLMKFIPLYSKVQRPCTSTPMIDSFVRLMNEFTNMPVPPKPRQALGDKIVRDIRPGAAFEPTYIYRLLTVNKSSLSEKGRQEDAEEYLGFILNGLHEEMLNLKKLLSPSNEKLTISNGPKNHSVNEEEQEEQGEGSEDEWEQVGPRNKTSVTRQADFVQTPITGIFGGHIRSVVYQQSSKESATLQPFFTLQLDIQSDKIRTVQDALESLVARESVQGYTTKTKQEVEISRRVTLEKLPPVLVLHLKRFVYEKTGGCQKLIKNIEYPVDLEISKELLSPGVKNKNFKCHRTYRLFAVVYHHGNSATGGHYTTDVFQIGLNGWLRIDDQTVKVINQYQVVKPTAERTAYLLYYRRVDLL

Point of comparison: `Cc1cc(C)cc(NC(=O)c2cc(CN3CCOCC3)on2)c1`, inhibition -1.83%. Against it:
- O=C(Nc1cccc(Cl)c1)N(Cc1ccccc1)CC1CC=CCC1 (configuration not stated) — higher, 16.3%
- CCc1nnc(CN2CCC(C3CCCCCN3C(=O)NC(C)C)CC2)o1 (configuration not stated) — lower, -4.07%
- COc1ccc(Nc2cc(C(=O)N3CCC4(CC3)OCCO4)c3ccccc3n2)cc1 — higher, -0.645%
- CCN1C(=O)[C@H]2CN(C(C)=O)C[C@H]2C12CCN(C(=O)NCCc1ccc(OC)cc1)CC2 — higher, 0.803%
- O=C(CN(Cc1ccccc1Cl)S(=O)(=O)c1ccccc1F)NC(c1ccccc1)c1ccccc1 — higher, 6.49%
- Cc1ccc2[nH]c(=O)c(CN(CC3COCCO3)C(=O)Nc3ccccc3C)cc2c1 (configuration not stated) — higher, -0.00505%
- Cc1cc(=O)n(CC(=O)Nc2ccc3c(c2)OCO3)c2c1c(-c1ccccc1)nn2-c1ccccc1 — higher, 25%
- O=S(=O)(c1cc(-c2nnc(C3CC3)o2)co1)N1CCCCC1 — lower, -3.39%
- O=C(NC1CCCC1)c1ccc(N2CCOc3ccccc32)s1 — higher, 0.616%
- CCc1nnc(-c2cc(S(=O)(=O)Nc3ccccc3F)c[nH]2)o1 — lower, -2.11%
- O=C(Oc1ccc(Oc2ccccc2)cc1)c1ccc([N+](=O)[O-])cc1 — higher, 7.41%
- Cc1nn(-c2ccc(F)cc2)c(C)c1S(=O)(=O)NC1CC1 — lower, -2.46%
- COc1ccc(NS(=O)(=O)c2cc(NC(=O)/C=C/c3cccc(OC)c3)ccc2OC)cc1 — higher, 0.326%
- COc1ccc(NS(=O)(=O)c2cc(NC(=O)COc3ccccc3F)ccc2OC)cc1 — higher, 3.65%
- Cc1ccc(C2c3[nH]c4ccccc4c3C[C@H]3C(=O)N(c4ccccc4C(=O)NC4CCCCC4)C(=O)N23)cc1 (some centres not stated) — lower, -9.46%
- Cc1cccc(C(=O)NCc2nnc3ccccn23)c1 — higher, 5.59%
- CCOc1c(C)cnc2c1c(=O)n(CC(=O)N1CCC(C)CC1)c(=O)n2C — lower, -3.58%
- c1ccc(OCCn2nc(C3CCN(C4CCOCC4)CC3)c3nccnc32)cc1 — higher, -0.0392%
- O=C(NCc1ccc2c(c1)OCO2)c1cn(-c2cccc(Cl)c2)nn1 — higher, 28.3%
- CCN1CCN(Cc2nc(-c3ccc(N4CCCCC4)nc3)no2)CC1 — higher, 0.502%
- CCc1cc(C2CCCN2C(=O)NCc2ccc(F)cc2)on1 (configuration not stated) — higher, 0.108%
- CC1(C(=O)NC2CCCCCC2)Cc2ccccc2C(=O)N1C1CCCCC1 (configuration not stated) — higher, 3.98%
- O=C(c1ccccc1)c1ccc(NC2CCCc3ccccc32)c([N+](=O)[O-])c1 (configuration not stated) — lower, -3.29%
- O=C(COC(=O)c1ccc(F)cc1)NC1CCCc2ccccc21 (configuration not stated) — lower, -2.88%
- N#Cc1ccccc1OCC(=O)Nc1ccc(-c2cn3ccsc3n2)cc1 — lower, -4.52%
- COc1ccc(NC(=O)CSc2cn(CC(=O)N3CCCC3)c3ccccc23)cc1 — higher, 1.6%
- CCOc1ccc(NC(=O)Cn2cc(C(=O)c3ccc(Cl)cc3)c(=O)c3cc(OC)ccc32)cc1 — higher, 27%
- O=C(CN1CCCN(c2cc(-c3ccc(N4CCOCC4)cc3)ncn2)CC1)N1CCOCC1 — lower, -2.74%
- CCN1C(=O)[C@H]2CN(CCOC)C[C@H]2C12CCN(C(=O)Nc1ccccc1)CC2 — higher, 0.649%
- Cc1cc2nc(N3CCOCC3)n(CC(=O)Nc3ccccc3F)c(=O)c2n1C — higher, -1.21%
- Cc1ccc(CN2C(=O)C(CC(=O)Nc3ccccc3F)n3c2nc2ccccc23)cc1 (configuration not stated) — higher, 6.51%
- COc1ccc(NC(=O)CC2C(=O)NCCN2C(=O)Nc2ccc(F)cc2)cc1 (configuration not stated) — higher, -0.861%
- CCOc1ccc(-c2noc(-c3nn(-c4cccc(OC)c4)ccc3=O)n2)cc1 — higher, 7.86%
- Cc1cccc(-c2nnc(-c3cccc(S(=O)(=O)N4CCCC4)c3)o2)c1 — higher, 3.94%
- O=C(COC(=O)C1CCN(S(=O)(=O)c2c(Cl)cccc2Cl)CC1)Nc1ccc2c(c1)CCC2 — higher, 6.62%
- CCOC(=O)C1CCN(C(=O)c2cnc(Nc3ccc(C)c(Cl)c3)c3ccccc23)CC1 — higher, 6.16%
- COc1ccc(C(=O)Cn2nc(C)cc2C)cc1 — lower, -2.02%
- O=C(NCC1CCCO1)c1[nH]c2ccccc2c1Sc1ccc(Cl)cc1 (configuration not stated) — higher, 0.402%
- Cc1ccc(CC(=O)N2CCCC(c3ccncn3)C2)s1 (configuration not stated) — lower, -2.71%
- CC(c1ccncc1)n1nccc1NC(=O)c1cccnc1Sc1ccccc1 (configuration not stated) — lower, -7.87%
- CCc1noc(-c2ccnc(-n3ncc(C(=O)N4CCC(C)CC4)c3C)c2)n1 — higher, -0.304%
- COc1ccc(-c2cc(C(=O)NCCCN3CCCC3=O)c3ccccc3n2)cc1OC — lower, -3.65%
- CC(C)CC1NC(=O)C2(CCN(C(=O)Nc3ccc(Cl)c(Cl)c3)CC2)NC1=O (configuration not stated) — higher, 1.3%
- O=C(NCC1CCCO1)c1ccccc1N1C(=O)[C@@H]2Cc3c([nH]c4ccccc34)C(c3cccc(Cl)c3)N2C1=O (some centres not stated) — lower, -2.66%
- O=C(Nc1ccccc1Br)c1ncoc1-c1cccs1 — higher, 2.95%
- CCCc1nc(-c2c(C)cc(C)nc2NC(=O)C2CCCCC2)no1 — lower, -4.35%
- Cc1cccc(NS(=O)(=O)c2ccc3nnc(C)n3c2)c1 — lower, -2.24%
- COc1cccc(NS(=O)(=O)c2ccc(-c3coc(C)n3)cc2)c1 — higher, 2.04%
- COc1ccccc1C1CC(c2c(O)n(C)c(=O)n(C)c2=O)=Nc2ccccc2S1 (configuration not stated) — higher, 2.61%
- COC(=O)COc1cccc2c(=O)n(CC(=O)N3CCc4ccccc43)ccc12 — higher, 2.69%
- COc1ccccc1CN1CCC2(CC1)NC(=O)C(CC(C)C)NC2=O (configuration not stated) — higher, 0.757%
- CC(C)NC(=O)c1cc(-c2cnc(-c3ccnn3C)nc2)cn1CC1CC1 — higher, -0.689%
- O=S(=O)(Cc1ccccc1)N1CCC2(CCN(Cc3cccc(F)c3)C2)C1 (configuration not stated) — lower, -2.23%
- O=c1ccc(S(=O)(=O)N2CCOCC2)cn1Cc1ccccc1 — higher, -0.385%
- COc1cc(-c2nc(CC(=O)NCCc3c[nH]c4ccc(F)cc34)cs2)cc(OC)c1OC — lower, -1.95%
- CC(C)n1c(C2CCN(C(=O)Nc3ccc4c(c3)CCC4)C2)nc2ccncc21 (configuration not stated) — higher, 2.17%
- COc1cccc(CNC(=O)c2nnn(CC(=O)Nc3cc(C)ccc3C)c2N)c1 — higher, 29.8%
- Cc1ccc(NC(=O)Cc2sc(Nc3ccc(C)cc3)nc2O)cc1 — higher, 25.6%
- CS(=O)(=O)N1Cc2ccccc2OC2(CCCNC2)C1 (configuration not stated) — higher, -0.607%
- CCOc1nccnc1N1CCC(N(C)S(=O)(=O)C2CC2)C1 (configuration not stated) — higher, 1.55%
- CC(C)c1ccc(NC(=O)C[n+]2cc(-c3ccc(F)cc3)n3c2CCC3)cc1 — higher, 0.686%
- COc1ccccc1C(=O)Nc1cccc(Oc2ccccc2)c1 — higher, 11.9%
- COc1cccc(NC(=O)c2nn(-c3ccc(F)cc3)c(OC)cc2=O)c1 — higher, 0.262%
- COc1ccc(C2CC(=O)c3cnc(NCC4CCCO4)nc3C2)cc1 (configuration not stated) — higher, -0.196%
- COc1cccc(C2c3[nH]c4ccccc4c3C[C@@H]3C(=O)N(CC4CCCO4)CC(=O)N23)c1 (some centres not stated) — lower, -6.67%
- Cc1ccc(C(=O)Nc2nc3c(s2)CCC3C(=O)NCc2ccncc2)cc1 (configuration not stated) — lower, -7.71%
- Cc1cc(F)ccc1NC(=O)c1cc(C2CC2)n2nccc2n1 — lower, -3.56%
- Cc1ccc(Cn2cc(-c3noc(-c4ccccn4)n3)nn2)cc1 — higher, 7.3%
- O=C1NCCCn2cc(S(=O)(=O)NCc3ccc4c(c3)OCO4)cc21 — higher, -0.173%
- Cc1nc2cc(-c3noc(-c4cnccn4)n3)ccc2n(C2CCCC2)c1=O — lower, -3.38%
- CCCCN(C)c1ccc2nnc(CCc3nc(-c4cc(OC)cc(OC)c4)no3)n2n1 — lower, -5.1%
- CNC(=O)N1C[C@H]2C[C@H](C(=O)Nc3ccc4c(c3)OCO4)[C@@H](C1)O2 — higher, -1.52%
- O=C(COc1ccc2ccccc2c1)NCc1nnnn1-c1ccc(Cl)cc1 — higher, 6.45%
- CC1(C(N)=O)CN(Cc2ccnc(N3CCCC3)n2)CCO1 (configuration not stated) — lower, -2.23%
- CN1CC(=O)N(C2CCCNC2)Cc2c(NC3CCc4ccccc43)ncnc21 (configuration not stated) — the same, -1.83%
- O=S(=O)(c1ccc(F)c(Cl)c1)N1CCC(N2CCOCC2)CC1 — higher, 1.61%

For `COc1ccc(NS(=O)(=O)c2cc(NC(=O)CC(=O)c3ccc([N+](=O)[O-])cc3)ccc2C)cc1`, the inhibition was 43.8% (active).
For `Nc1ccc(C(=O)OCC(=O)NC2CCCc3ccccc32)cc1[N+](=O)[O-]` (configuration not stated), the inhibition was 31.8% (active).
In the case of `CCOc1ccc2c(c1)c(=O)c(C(=O)c1ccccc1)cn2CC(=O)Nc1ccc(OC)cc1`, the inhibition is reported as 59.7% (active).
For `Cc1nc2c(c(C)c1CCC(=O)Nc1ccccc1F)c(=O)n(C)c(=O)n2C`, the inhibition was 32.5% (active).
`O=C(Nc1nnc(-c2cccc([N+](=O)[O-])c2)o1)C1CCN(S(=O)(=O)c2ccc3c(c2)CCC3)CC1` was tested, and the inhibition was 46.7% (active).
In the case of `O=S(=O)(Nc1cccc(O)c1)c1ccc2oc3ccc(S(=O)(=O)Nc4cccc(O)c4)cc3c2c1`, the inhibition is reported as 54.6% (active).
In the case of `Oc1cccc2nc3c(O)cccc3nc12`, the inhibition is reported as 41.5% (active).
For `Cc1ccc(Nc2nc(NCC(=O)Nc3cc(C)ccc3C)nc(Nc3ccc(C)cc3)n2)cc1`, the inhibition was 37% (active).
For `COc1cccc(NC(=O)C(Sc2cccc(NC(=O)c3ccccc3F)c2)c2ccccc2)c1` (configuration not stated), the inhibition was 32.4% (active).
In the case of `Cc1ccc(-n2cc(-c3noc(C(=O)Nc4ccc(F)cc4C)n3)nn2)cc1`, the inhibition is reported as 76.1% (active).
